# Experimental data from the supplement of paper PMC11732987, “Enantioselective OTUD7B fragment discovery through chemoproteomics screening and high-throughput optimisation” (Communications Chemistry, 2025).
# Values without a mark were called inactive.
# Key:
# Experiment in all cases: log2 ratio of Biotin-Ahx-Ub-VS probe labelling (fragment/DMSO); higher = less target engagement (more negative = stronger competition), active = hit call of the paper (q ≤ 0.05, log2 ratio ≤ -1)
# Conditions in all cases: compound concentration: 200 uM; treatment time: 3 h
# USP9X = USP9X (UniProt Q93008)
# Method in brief: (§1)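 Using Biotin-Ahx-Ub-VS at 0.5 µM final for 1 h, DUBs were labelled in HEK293T lysate (495 µg per sample) that had first been treated in triplicate with fragment at 200 µM or vehicle for 3 h. NeutrAvidin enrichment, LysC and trypsin digestion and diaPASEF LC-MS/MS followed. Spectronaut label-free quantities were global-median-normalised. Values are average log2 fragment/vehicle ratios by unpaired t-test, using proteins with ≥2 unique peptides.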
# UniProt O00487 = molecular target: UniProt O00487
# Chain of UniProt O00487 (O00487 whole entry): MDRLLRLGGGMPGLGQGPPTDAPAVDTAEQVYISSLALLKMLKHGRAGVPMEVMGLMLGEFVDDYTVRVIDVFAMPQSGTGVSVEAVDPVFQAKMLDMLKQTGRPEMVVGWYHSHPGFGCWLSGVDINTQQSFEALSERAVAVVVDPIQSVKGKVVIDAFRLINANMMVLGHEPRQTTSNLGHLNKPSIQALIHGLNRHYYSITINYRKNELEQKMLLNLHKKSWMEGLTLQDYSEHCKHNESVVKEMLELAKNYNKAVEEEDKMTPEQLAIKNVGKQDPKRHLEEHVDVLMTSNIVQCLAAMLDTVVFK
# Method in brief: as §1
# UniProt O00507 = molecular target: UniProt O00507
# Chain of UniProt O00507 (O00507 whole entry): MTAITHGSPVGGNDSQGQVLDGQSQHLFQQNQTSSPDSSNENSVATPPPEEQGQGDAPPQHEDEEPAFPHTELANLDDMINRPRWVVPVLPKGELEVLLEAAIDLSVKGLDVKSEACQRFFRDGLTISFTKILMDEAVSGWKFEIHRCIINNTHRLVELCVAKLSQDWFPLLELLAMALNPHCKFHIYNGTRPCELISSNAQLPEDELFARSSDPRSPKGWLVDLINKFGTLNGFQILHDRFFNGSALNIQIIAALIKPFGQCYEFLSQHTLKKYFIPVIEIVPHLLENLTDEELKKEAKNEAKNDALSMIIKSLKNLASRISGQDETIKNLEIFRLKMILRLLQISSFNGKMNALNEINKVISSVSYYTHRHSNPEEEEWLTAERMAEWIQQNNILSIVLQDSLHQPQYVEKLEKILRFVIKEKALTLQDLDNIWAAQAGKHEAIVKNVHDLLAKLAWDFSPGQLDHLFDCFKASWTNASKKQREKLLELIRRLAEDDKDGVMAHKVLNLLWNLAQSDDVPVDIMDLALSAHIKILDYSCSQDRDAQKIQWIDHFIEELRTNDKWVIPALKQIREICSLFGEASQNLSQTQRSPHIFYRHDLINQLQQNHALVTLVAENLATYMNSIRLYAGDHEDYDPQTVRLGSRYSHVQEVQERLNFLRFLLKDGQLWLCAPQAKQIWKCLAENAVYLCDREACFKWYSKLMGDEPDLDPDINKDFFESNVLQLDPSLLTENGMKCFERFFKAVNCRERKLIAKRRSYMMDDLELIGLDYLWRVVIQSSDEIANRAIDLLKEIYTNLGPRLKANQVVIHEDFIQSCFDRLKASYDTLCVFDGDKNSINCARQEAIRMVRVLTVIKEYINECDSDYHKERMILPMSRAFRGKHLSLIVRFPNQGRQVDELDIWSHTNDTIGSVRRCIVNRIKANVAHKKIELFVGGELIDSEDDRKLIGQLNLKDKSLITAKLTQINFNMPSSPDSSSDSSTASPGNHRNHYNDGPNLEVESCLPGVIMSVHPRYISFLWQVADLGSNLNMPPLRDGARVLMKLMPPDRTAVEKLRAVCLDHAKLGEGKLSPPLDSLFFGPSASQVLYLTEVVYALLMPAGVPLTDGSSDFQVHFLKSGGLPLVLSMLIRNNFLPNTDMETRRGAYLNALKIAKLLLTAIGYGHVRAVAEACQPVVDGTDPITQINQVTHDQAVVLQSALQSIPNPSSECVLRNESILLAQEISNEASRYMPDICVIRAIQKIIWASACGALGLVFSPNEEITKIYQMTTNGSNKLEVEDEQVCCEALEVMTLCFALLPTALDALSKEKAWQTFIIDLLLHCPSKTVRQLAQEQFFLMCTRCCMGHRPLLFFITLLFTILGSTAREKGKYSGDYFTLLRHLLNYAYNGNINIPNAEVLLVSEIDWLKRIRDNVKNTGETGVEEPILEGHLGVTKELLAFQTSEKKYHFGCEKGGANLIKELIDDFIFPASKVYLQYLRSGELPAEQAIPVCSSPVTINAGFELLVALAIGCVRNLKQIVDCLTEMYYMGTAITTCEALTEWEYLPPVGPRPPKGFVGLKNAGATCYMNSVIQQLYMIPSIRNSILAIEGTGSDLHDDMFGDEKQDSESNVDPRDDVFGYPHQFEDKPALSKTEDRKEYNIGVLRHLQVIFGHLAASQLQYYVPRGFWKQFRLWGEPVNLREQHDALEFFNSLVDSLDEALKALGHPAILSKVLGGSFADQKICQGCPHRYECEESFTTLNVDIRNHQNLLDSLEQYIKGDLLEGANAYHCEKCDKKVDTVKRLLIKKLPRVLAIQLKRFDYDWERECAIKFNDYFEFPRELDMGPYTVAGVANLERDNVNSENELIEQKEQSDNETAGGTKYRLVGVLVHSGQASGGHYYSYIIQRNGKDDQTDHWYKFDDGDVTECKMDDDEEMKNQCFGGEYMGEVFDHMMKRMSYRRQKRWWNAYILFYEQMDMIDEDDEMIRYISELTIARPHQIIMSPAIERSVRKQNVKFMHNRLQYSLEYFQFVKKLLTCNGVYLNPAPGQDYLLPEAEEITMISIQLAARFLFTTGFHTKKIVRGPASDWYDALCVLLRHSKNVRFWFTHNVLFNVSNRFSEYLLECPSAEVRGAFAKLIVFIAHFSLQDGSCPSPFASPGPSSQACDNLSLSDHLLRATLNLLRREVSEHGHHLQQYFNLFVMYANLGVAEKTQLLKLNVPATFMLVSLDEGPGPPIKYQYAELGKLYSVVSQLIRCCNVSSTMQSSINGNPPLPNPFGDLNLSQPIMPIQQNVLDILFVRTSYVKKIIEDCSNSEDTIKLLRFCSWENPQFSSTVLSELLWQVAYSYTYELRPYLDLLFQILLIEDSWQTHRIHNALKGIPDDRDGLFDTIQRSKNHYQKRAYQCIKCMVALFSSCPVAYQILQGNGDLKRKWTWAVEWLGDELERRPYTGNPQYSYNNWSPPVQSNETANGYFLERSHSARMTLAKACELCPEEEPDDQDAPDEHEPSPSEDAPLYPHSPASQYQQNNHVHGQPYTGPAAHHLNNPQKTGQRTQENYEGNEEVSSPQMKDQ
# Method in brief: as §1
# UniProt P51784 = molecular target: UniProt P51784
# Chain of UniProt P51784 (P51784 whole entry): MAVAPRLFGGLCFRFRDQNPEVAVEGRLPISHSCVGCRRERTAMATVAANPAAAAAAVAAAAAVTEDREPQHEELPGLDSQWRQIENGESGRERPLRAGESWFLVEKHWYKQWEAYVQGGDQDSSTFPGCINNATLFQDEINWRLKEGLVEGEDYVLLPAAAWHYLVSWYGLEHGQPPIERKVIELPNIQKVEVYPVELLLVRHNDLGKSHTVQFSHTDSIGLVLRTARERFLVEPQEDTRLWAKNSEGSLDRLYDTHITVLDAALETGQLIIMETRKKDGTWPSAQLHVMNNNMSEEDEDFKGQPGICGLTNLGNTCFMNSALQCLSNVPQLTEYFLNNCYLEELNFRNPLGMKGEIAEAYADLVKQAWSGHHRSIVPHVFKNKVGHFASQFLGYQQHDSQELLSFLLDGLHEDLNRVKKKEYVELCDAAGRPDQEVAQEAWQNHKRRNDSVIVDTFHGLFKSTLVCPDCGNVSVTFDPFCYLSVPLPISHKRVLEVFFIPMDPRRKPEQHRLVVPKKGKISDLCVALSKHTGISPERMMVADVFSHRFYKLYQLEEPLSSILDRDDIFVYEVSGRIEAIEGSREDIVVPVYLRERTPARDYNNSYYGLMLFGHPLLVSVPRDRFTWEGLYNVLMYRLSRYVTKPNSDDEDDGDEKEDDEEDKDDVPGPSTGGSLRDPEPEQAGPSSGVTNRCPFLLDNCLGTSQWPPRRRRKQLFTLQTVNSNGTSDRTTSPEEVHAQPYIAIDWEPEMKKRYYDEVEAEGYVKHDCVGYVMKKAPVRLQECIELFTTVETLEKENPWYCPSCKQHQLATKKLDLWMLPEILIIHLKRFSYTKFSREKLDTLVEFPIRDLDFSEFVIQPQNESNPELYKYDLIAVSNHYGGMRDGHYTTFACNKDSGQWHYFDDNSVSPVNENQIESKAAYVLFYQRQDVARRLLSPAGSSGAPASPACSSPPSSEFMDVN
# Method in brief: as §1
# UniProt Q5T2D3 = molecular target: T1, UniProt Q5T2D3
# T1 sequence (whole entry): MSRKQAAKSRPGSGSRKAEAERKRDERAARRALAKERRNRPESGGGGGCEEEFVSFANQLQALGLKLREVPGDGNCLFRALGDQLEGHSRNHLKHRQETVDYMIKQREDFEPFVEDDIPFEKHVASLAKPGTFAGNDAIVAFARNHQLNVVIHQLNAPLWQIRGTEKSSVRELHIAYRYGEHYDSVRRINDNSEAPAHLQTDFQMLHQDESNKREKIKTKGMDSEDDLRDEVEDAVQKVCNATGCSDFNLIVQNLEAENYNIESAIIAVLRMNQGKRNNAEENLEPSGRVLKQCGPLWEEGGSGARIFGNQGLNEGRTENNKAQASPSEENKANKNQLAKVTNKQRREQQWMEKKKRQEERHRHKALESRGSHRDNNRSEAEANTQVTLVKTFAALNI
# Method in brief: as §1
# UniProt Q8TE49 = molecular target: T2, UniProt Q8TE49
# T2 sequence (whole entry): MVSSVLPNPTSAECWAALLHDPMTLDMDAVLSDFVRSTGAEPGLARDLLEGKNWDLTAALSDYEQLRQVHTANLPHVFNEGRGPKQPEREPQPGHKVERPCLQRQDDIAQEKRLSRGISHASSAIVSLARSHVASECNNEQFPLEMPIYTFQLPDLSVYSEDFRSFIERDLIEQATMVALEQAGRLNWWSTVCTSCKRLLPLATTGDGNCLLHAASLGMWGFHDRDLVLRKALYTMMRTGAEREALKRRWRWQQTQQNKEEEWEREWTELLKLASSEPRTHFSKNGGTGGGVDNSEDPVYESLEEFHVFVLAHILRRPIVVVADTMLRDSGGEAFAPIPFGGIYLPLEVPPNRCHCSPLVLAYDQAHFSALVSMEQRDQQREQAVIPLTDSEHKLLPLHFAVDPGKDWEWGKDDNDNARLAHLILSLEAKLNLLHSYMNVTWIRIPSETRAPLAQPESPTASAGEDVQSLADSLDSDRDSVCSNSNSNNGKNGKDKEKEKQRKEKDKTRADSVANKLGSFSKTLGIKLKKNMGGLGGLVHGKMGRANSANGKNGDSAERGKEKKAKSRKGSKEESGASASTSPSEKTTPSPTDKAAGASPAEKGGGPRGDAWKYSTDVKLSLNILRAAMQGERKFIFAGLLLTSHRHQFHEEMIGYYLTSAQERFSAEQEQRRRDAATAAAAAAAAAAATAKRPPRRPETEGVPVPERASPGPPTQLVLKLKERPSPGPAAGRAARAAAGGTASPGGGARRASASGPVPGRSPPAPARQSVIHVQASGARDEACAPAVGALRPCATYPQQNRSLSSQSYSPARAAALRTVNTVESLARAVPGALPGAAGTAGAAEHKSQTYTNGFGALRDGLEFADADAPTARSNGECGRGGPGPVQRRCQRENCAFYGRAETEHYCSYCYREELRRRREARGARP
# Method in brief: as §1
# UniProt Q9P2H5 = molecular target: T3, UniProt Q9P2H5
# T3 sequence (whole entry): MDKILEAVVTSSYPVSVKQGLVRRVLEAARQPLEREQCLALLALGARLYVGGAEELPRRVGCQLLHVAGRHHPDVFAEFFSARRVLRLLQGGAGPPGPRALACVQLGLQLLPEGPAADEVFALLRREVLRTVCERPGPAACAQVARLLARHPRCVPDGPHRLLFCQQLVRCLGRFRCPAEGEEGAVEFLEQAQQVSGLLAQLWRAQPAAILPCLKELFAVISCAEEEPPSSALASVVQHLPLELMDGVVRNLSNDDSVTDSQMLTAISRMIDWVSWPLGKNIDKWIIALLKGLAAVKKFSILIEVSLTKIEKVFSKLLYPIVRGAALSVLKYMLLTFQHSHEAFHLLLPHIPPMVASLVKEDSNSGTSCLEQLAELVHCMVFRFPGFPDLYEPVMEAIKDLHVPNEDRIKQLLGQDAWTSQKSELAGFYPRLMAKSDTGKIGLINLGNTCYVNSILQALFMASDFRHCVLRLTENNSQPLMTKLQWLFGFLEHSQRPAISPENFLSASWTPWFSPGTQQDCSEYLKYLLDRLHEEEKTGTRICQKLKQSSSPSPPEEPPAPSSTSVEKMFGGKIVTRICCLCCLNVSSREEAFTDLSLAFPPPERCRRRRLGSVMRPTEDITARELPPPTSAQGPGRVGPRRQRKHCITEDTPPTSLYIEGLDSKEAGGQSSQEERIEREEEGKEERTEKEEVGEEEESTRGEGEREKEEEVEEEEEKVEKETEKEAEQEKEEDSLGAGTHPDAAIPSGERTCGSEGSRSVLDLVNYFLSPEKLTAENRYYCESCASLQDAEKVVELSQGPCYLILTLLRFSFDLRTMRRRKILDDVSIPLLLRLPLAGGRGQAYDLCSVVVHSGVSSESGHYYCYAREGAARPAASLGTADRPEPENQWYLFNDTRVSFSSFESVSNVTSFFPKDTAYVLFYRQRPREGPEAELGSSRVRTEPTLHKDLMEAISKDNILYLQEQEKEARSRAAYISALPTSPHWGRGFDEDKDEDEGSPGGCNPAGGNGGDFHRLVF
# Method in brief: as §1
# UniProt Q9UGI0 = molecular target: T4, UniProt Q9UGI0
# T4 sequence (whole entry): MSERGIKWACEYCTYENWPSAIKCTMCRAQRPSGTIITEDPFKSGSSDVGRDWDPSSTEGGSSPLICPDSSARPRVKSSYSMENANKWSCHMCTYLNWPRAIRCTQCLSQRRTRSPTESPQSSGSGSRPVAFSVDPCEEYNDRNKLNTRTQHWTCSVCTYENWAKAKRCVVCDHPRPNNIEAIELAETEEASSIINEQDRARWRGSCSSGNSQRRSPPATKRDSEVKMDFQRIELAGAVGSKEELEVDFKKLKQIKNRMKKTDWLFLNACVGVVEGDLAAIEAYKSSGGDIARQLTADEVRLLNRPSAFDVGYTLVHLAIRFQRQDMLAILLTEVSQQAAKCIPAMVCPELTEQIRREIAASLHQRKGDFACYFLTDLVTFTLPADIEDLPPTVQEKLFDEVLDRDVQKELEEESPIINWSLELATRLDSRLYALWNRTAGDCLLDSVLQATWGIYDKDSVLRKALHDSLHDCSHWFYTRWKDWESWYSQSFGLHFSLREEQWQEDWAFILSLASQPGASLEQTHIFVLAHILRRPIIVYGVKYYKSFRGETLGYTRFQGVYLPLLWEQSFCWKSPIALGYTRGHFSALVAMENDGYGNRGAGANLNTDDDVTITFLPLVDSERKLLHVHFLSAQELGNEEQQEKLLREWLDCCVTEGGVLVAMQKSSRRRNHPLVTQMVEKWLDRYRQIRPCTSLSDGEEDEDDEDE
# Method in brief: as §1
# YOD1 = molecular target: T5, YOD1 (UniProt Q5VVQ6)
# T5 sequence (whole entry): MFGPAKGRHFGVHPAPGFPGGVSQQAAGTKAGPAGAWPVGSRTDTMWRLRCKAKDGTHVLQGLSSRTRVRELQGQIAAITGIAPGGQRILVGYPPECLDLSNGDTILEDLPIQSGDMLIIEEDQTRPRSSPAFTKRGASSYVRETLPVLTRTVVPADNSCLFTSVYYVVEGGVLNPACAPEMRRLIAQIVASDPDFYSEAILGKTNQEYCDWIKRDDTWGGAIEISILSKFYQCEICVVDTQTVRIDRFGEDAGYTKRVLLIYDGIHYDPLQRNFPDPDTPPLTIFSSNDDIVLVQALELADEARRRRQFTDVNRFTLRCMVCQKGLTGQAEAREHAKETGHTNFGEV
# Method in brief: as §1
structure (smiles),measurement,setting,value
O=C(CCl)N1CCc2nc[nH]c2C1c1ccc(Cl)cc1 (centres undefined),log2 ratio of Biotin-Ahx-Ub-VS probe labelling,USP9X,-0.619
same,log2 ratio of Biotin-Ahx-Ub-VS probe labelling,UniProt O00487,0.0187
same,log2 ratio of Biotin-Ahx-Ub-VS probe labelling,UniProt O00507,-0.893
same,log2 ratio of Biotin-Ahx-Ub-VS probe labelling,UniProt P51784,0.194
same,log2 ratio of Biotin-Ahx-Ub-VS probe labelling,UniProt Q5T2D3,-0.0219
same,log2 ratio of Biotin-Ahx-Ub-VS probe labelling,UniProt Q8TE49,-1.15 (active)
same,log2 ratio of Biotin-Ahx-Ub-VS probe labelling,UniProt Q9P2H5,-0.000874
same,log2 ratio of Biotin-Ahx-Ub-VS probe labelling,UniProt Q9UGI0,-1.05 (active)
same,log2 ratio of Biotin-Ahx-Ub-VS probe labelling,YOD1,-0.117
